# Compound activity deposited in PubChem by several laboratories.
# Only some compounds are listed: those with a hit (about 4.6% of all), similar ones and a draw of the others.
# ABHD5 PLIN5 PPI – inhibitors of human ABHD5-perilipin-5 interaction; Split G. princeps luciferase complementation, luminescence, 4 h; 0.78% of 360,000 active; AID 602281; inhibition, % at 4 µM;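 active means inhibition above the mean inhibition across every tested compound plus 3 SD, cut at about 22% in these data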;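 further: 0% = DMSO only wells and the 100% control is not disclosed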
# Target sequence (Q00G26 whole entry, looked up): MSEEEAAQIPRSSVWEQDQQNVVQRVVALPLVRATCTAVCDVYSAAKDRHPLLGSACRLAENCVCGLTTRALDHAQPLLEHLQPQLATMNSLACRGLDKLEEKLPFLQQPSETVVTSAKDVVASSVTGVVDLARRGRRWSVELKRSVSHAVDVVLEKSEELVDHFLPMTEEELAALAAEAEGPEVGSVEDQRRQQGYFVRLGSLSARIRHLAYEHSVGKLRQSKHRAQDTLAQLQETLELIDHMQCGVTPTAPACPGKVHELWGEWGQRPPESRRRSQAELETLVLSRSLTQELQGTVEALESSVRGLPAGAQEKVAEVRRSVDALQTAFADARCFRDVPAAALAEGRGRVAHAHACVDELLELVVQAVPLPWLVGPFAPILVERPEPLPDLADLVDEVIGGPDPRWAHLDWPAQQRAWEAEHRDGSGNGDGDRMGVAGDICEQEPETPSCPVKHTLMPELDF
# Target sequence (Q8WTS1 whole entry, looked up): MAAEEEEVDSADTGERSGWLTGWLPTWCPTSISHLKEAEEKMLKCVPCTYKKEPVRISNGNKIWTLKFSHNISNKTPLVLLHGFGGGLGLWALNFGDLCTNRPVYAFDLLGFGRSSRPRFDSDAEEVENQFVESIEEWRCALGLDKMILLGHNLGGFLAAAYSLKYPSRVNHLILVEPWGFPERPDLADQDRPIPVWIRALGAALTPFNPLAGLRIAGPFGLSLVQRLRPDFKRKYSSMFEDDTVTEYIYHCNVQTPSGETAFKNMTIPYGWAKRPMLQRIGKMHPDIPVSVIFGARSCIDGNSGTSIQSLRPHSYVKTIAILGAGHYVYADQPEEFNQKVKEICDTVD
# Mdm2 MdmX PPI – inhibitors of human Mdm2/MdmX interaction. inhibition, % at 8 µM. AID 485346. 3% of 330,000 active. SaOS-2 split-luciferase Mdm2/MdmX complementation, luminescence;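 active means inhibition of at least 50% at 8 µM in the primary screen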
# Peg3 prom inh-1 – inhibitors of Peg3 promoter; 1.7% of 360,000 active; inhibition, % at 20 µM; HeLa PEG-Prom luciferase reporter, luminescence, overnight; AID 588405;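 active means inhibition of at least 50% at 20 µM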
# KKLEB cytotox – counter-screen for CF NF-kB inhibitors: cytotoxicity; KKLEB CF airway cells viability, ATPlite luminescence, overnight; active compounds read low; cells stimulated with P. aeruginosa culture filtrate; activity change (cytotoxicity), % at 5 µM; 0.36% of 360,000 active; AID 602141;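 active means corrected activity change at or below -50% at 5 µM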
# CF NFkB block – cystic fibrosis NF-kB activation inhibition | 0.86% of 360,000 active | KKLEB NF-kB-GFP reporter, PAF-induced, GFP fluorescence overnight | inhibition, % at 5 µM | AID 588850;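 active means at least 50% inhibition at 5 µM, scaled per plate between neutral and stimulator controls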;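 further: PAF is a Pseudomonas aeruginosa culture filtrate used as stimulus; plate controls were PAF-stimulated DMSO wells for no effect and unstimulated DMSO wells for full effect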
# HIF-2a block – HIF-2a inhibition | inhibition, % at 18.8 µM | 0.72% of 360,000 active | 786-0 RCC cells HIF-2a reporter, luciferase luminescence, overnight;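 active means inhibition of the luminescence signal of 40% or more relative to plate controls, in a single-dose primary screen at 18.75 µM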
# Peg3 prom inh-2 – confirmation of Peg3 promoter inhibitors | shares compounds with Peg3 prom inh-1 | HeLa PEG-Prom luciferase reporter, luminescence, overnight | inhibition, % at 20 µM | 84% of 1,300 active | AID 602417;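 active means at 20 µM dose, 40% or more inhibition averaged across four replicates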
# * = called active by the depositor; · = no result given.
SMILES,ABHD5 PLIN5 PPI,Mdm2 MdmX PPI,Peg3 prom inh-1,KKLEB cytotox,CF NFkB block,HIF-2a block,Peg3 prom inh-2
C=Cc1ccc(Cn2c(C)c(C(=O)NCc3cccc(C)c3)sc2=O)cc1,-7,·,21,5,1,-2,·
COc1ccc(C[C@H]2CN3C(=NC[C@@H]3Cc3ccc(O)cc3)N2C[C@H](C)NC(=O)CCC2CCCCC2)cc1,8,44,63*,-11,9,-11,29
CN(Cc1ccccc1)C(=O)c1ccc(Nc2nc(C(N)Cc3ccccc3)cs2)nc1 (stereo not drawn),4,·,93*,-46,42,-33,90*
S=c1[nH]nc(-c2ccncc2)n1/N=C/C=C/c1ccccc1,-7,23,-10,-8,24,17,·
CC(C)c1ccc(NC(=O)CSc2nc(-c3ccccc3F)nc3nc[nH]c23)cc1,-9,29,60*,1,10,18,25
CCCc1nc2c(=O)n(C)c(=O)nc-2n(C)n1,6,·,104*,-39,97*,80*,100*
Cc1ccc(C(C[N+](=O)[O-])Sc2ccc(N)cc2)cc1 (stereo not drawn),6,45,106*,-3,-11,36,97*
N/C(=N\OC(=O)c1ccccc1)C(C(=O)NOC(=O)c1ccccc1)C1CCCCC1 (stereo not drawn),-1,·,86*,2,-5,-154,97*
Cc1ccc2c(c1)COc1c3ccc(C(=O)O)cc3nn1-2,0,44,89*,0,-6,83*,36
C#Cc1cccc(Nc2nc(NCCOC)nc3ccsc23)c1,2,·,19,-9,19,22,·
Cc1cc(C2N=C(N)Nc3nc4ccccc4n32)c(C)n1-c1ccccc1Cl (stereo not drawn),5,24,12,-19,-6,-7,·
COc1cc(C=c2c3ccccc3n3c2cc(-c2ccccc2)[n+]3C)cc(OC)c1OC,-28,·,38,-26,22,-22,·
CN1OC[C@@H]2CN(C(=S)NCCc3ccccc3)[C@H](c3ccccc3Br)C[C@@H]21,-6,·,18,-21,-18,13,·
CC(=O)Nc1cccc(NC(=O)c2cc(-c3cccnc3)nc3ccc(Cl)cc23)c1,4,37,57*,-18,17,4,47*
CCN(CC)CCN(C(=O)c1ccc(C(=O)c2ccccc2)cc1)c1nc2cc3c(cc2s1)OCO3,-2,3,-9,5,-3,-21,·
COc1ccc(CN(C)C(=O)C(Cc2ccccc2)NC(=O)c2ccccc2)cc1F (stereo not drawn),-17,35,54*,-28,27,18,84*
Cc1cc(NC(=O)CSc2nc(C(C)C)nc3sc(C)c(C)c23)no1,-2,12,23,1,8,20,·
Cc1onc(-c2ccc(Cl)cc2Cl)c1-c1csc(N/N=C/c2ccccc2Cl)n1,-3,27,65*,-26,20,28,37
CN(C)c1ccc(/C=C(\C#N)c2ccccn2)cc1,0,-6,78*,-91*,-6,31,49*
CCOC(=O)CN(C(=O)CSc1nnc2c(n1)[nH]c1ccc(F)cc12)c1ccccc1,0,21,56*,-5,5,16,49*
CC(C)(NS(=O)(=O)OCC(Cl)(Cl)Cl)c1ccccc1,-4,-11,12,10,-6,13,·
CN(CC(=O)NC1CCCCCC1)S(=O)(=O)c1ccc(F)cc1,-4,-10,-4,-9,16,-4,·
Cc1ccccc1Cn1cc(NC(=O)c2nn(C)cc2Cl)cn1,-7,3,-35,2,7,-29,·
CCn1cc([N+](=O)[O-])c(C(=O)Nc2nc(-c3ccc(C)c(C)c3)c(C)s2)n1,8,34,7,9,-25,20,·
Cc1nn(-c2nc3ccccc3[nH]2)c(=O)c2ccccc12,3,·,104*,-78*,-12,95*,99*
SMILES,ABHD5 PLIN5 PPI,Mdm2 MdmX PPI,Peg3 prom inh-1,KKLEB cytotox,CF NFkB block,HIF-2a block,Peg3 prom inh-2
CC1(C(=O)NS(=O)(=O)C2CC2)CCCN(C(=O)c2ccc(F)c(Cl)c2)C1 (stereo not drawn),7,·,-3,-18,-19,5,·
CC(C)c1ccc(/C=N/NC(=O)c2nnn(-c3nonc3N)c2CN(C)C2CCCCC2)cc1,-3,38,65*,-16,2,5,32
CC(O)(c1cccnc1)c1nc(-c2cccc(C#N)c2)cs1 (stereo not drawn),13,·,8,12,-26,-4,·
CN(C)c1ccc(C=c2c3ccccc3n3c2cc(-c2ccccc2)[n+]3C)cc1,18,·,104*,-22,-145,90*,98*
CCOc1ccc2c(ccc(/C=C/c3cc(C)c4cccnc4c3O)[n+]2C)c1,26*,·,101*,-5,43,26,84*
O=C(NCc1cccnc1)c1cc(C(=O)NCc2cccnc2)cc([N+](=O)[O-])c1,-5,·,7,-1,22,4,·
CC(=O)Nc1cccc(-c2ccnc3c2CC(C)(C(=O)Nc2cccc(C(F)(F)F)c2)O3)c1 (stereo not drawn),-2,·,52*,-16,24,21,62*
CCOC(=O)N1CCC(N(CCN(C)C)C(=S)Nc2cccc(Cl)c2)CC1,-2,12,8,-3,13,3,·
CCOc1ccc(NC(=O)/C=C/c2ccccc2)c([N+](=O)[O-])c1,5,-51,-161,-7,20,-166,·
CCc1nc2ccc(C(=O)Nc3cccc(OCC(=O)N(C)C)c3)cn2c1N(C)Cc1ccc(OC)cc1,3,·,72*,-13,18,-3,42*
O=C1C=C(c2ccc3ncccc3c2)C[C@@H](c2ccc(F)cc2)C1,-3,32,-7,-17,18,-14,·
CSc1nnc(NC(=O)c2ccc3c(c2)OCO3)s1,0,42,52*,0,-8,-13,15
CC(=O)c1cccc(NC(=O)c2cccc3c(-c4cccnc4)coc23)c1,12,·,66*,0,-34,-62,61*
COc1cccc(C(NC(C)=O)c2nc(-c3cccnc3)cs2)c1 (stereo not drawn),7,·,-5,-1,15,4,·
COc1cccc(C(=O)O/N=C(\N)c2ccccn2)c1,-5,33,87*,-3,-12,-66,69*
O=C(c1ccccc1)c1ccc2nc(-c3ccc(NC(=O)c4ccccc4Br)cc3)[nH]c2c1,-3,29,6,12,-11,-5,·
O=C(N/N=C/c1ccc(O)cc1O)c1ccncc1,1,31,33,-8,8,6,·
